Some of the results follow. The hit rate among all sequences tested is not known here.
Target: furin, P09958
Assay: furin cleavage Z-score vs untreated control; higher = more cleavage, active = 3.5 or more, inactive = 1 or less, 8 variable residues between constant flanks
In short: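 To give the cleavage Z-score, log read counts were set against furin-free reactions, lowess-adjusted and scaled by median absolute deviation. These counts came from PCR adapter-tagged, sequenced DNA released when purified furin cut 8-mer peptides fused to a cDNA oligonucleotide and held on magnetic beads by their N-terminus. Digests were 0.01 ml, 1:10 enzyme:substrate, in 50 mM HEPES pH 7.5 with CaCl2 and NaCl, for 7.5, 15 or 30 min.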

Chain of furin, P09958 (P09958 whole entry): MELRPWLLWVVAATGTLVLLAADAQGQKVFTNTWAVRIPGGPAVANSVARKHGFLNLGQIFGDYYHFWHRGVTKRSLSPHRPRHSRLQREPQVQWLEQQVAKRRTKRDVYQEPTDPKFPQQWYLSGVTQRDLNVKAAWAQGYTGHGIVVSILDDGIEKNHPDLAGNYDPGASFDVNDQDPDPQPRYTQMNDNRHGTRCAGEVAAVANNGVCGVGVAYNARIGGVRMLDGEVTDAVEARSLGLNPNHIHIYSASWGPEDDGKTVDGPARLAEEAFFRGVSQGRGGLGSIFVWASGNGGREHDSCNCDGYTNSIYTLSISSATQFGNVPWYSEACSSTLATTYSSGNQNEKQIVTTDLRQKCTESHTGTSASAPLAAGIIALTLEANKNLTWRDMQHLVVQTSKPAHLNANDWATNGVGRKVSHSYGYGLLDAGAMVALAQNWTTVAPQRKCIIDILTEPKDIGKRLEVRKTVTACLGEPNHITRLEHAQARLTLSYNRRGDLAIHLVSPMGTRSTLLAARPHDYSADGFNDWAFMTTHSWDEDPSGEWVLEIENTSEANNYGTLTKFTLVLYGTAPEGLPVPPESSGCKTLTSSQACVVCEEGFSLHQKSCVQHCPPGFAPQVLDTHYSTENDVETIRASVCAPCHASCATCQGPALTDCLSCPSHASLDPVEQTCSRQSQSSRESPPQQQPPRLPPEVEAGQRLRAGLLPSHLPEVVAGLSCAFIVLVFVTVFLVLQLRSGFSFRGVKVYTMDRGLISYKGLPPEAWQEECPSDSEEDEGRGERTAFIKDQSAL

Sequence | furin cleavage Z-score (7.5 min) | furin cleavage Z-score (15 min) | furin cleavage Z-score (30 min)
CAELSPLLLTAGNASASA [HC491] | -1.56 (inactive) | -0.594 (inactive) | 0.347 (inactive)
CASEPCSAHLAGNASASA [HC2492] | -0.366 (inactive) | -0.474 (inactive) | -0.0579 (inactive)
CARRARHPGQAGNASASA [FS-2448] | 0.222 (inactive) | -1.48 (inactive) | -0.313 (inactive)
CARKRRQTGQAGNASASA [FS-2701] | 9.83 (active) | 11.9 (active) | 7.6 (active)
CARKRRETSQAGNASASA [FS-2347] | 13.9 (active) | 14.9 (active) | 10.1 (active)
CARDSRSSERAGNASASA [FS-2654] | -1.62 (inactive) | -0.417 (inactive) | -0.301 (inactive)
CARKRRNTIHAGNASASA [FS-2567] | 9.29 (active) | 10.7 (active) | 9.63 (active)
CARKTRFIIHAGNASASA [FS-2426] | 0.0934 (inactive) | -2.08 (inactive) | 0.575 (inactive)
CAVHKRSAERAGNASASA [FS-2854] | 2.95 | 4.06 (active) | 5.25 (active)
CAKLTPIAAAAGNASASA [HC1638] | -0.902 (inactive) | 0.513 (inactive) | -0.874 (inactive)
CARKRRDVMQAGNASASA [FS-1905] | 8.11 (active) | 9.14 (active) | 9.14 (active)
CASNCRHERDAGNASASA [FS-722] | 1.11 | 0.623 (inactive) | 1.08
CAGAERKMRDAGNASASA [FS-653] | 2.56 | 3.75 (active) | 3.61 (active)
CAENKVVILDAGNASASA [HC1284] | -1.51 (inactive) | 0.132 (inactive) | -0.906 (inactive)
CAGWSRARRDAGNASASA [FS-334] | 9.99 (active) | 12.4 (active) | 9.61 (active)
CAENLRKRRDAGNASASA [FS-585] | 13.3 (active) | 14.1 (active) | 10.9 (active)
CARPRRPNGDAGNASASA [FS-1913] | -0.861 (inactive) | -0.812 (inactive) | 0.059 (inactive)
CARPRRARRDAGNASASA [FS-289] | 10.4 (active) | 10.6 (active) | 7.54 (active)
CAGVVTSTWVAGNASASA [HC2156] | 0.312 (inactive) | -0.173 (inactive) | -0.545 (inactive)
CAPSGCPPDSAGNASASA [HC1347] | 0.626 (inactive) | 0.736 (inactive) | -1.37 (inactive)
CAACQRQKKVAGNASASA [HC1393] | 0.424 (inactive) | -0.843 (inactive) | -0.382 (inactive)
CALLTRIPGFAGNASASA [FS-3146] | -0.34 (inactive) | 0.0643 (inactive) | -0.495 (inactive)

Sequence | furin cleavage Z-score (7.5 min) | furin cleavage Z-score (15 min) | furin cleavage Z-score (30 min)
CARPMRPVGHAGNASASA [FS-2739] | -0.34 (inactive) | -0.708 (inactive) | 1.89
CARPVRDCDDAGNASASA [FS-3028] | 0.136 (inactive) | 1.92 | 1.99
CARPERGARGAGNASASA [FS-2737] | -0.85 (inactive) | 0.79 (inactive) | 0.188 (inactive)
CALLTRARRDAGNASASA [FS-1362] | 10.7 (active) | 11.2 (active) | 8.73 (active)
CALLLFAGVDAGNASASA [HC348] | -0.657 (inactive) | -0.224 (inactive) | -1.23 (inactive)
CARPERGPRGAGNASASA [FS-1264] | 1.01 | 0.671 (inactive) | 1.51
CAKVHRQRRDAGNASASA [FS-48] | 6.48 (active) | 5.35 (active) | 4.45 (active)
CAEVDVQARDAGNASASA [FS-1628] | -1.25 (inactive) | 0.00773 (inactive) | -1.04 (inactive)
CARPERYRRHAGNASASA [FS-491] | 12.7 (active) | 14.8 (active) | 11.1 (active)
CARPERKRRDAGNASASA [FS-1066] | 14.3 (active) | 14.2 (active) | 10.6 (active)
CATTPCSGEWAGNASASA [HC1912] | -1.69 (inactive) | -0.859 (inactive) | 0.0519 (inactive)
CAMVCCSMSYAGNASASA [HC1986] | 0.714 (inactive) | 1.46 | 0.242 (inactive)
CAIICDECHSAGNASASA [HC817] | -0.464 (inactive) | -1.69 (inactive) | -0.782 (inactive)
CAKDSRCDRDAGNASASA [FS-544] | -1.48 (inactive) | -1.29 (inactive) | 0.34 (inactive)
CAKSRRARRDAGNASASA [FS-1597] | 7.96 (active) | 9.22 (active) | 7.04 (active)
CAQLAAPGAAAGNASASA [HC1070] | -0.00694 (inactive) | -2.1 (inactive) | -1.59 (inactive)
CAALDTEVAAAGNASASA [HC565] | 1.05 | 0.0294 (inactive) | -0.123 (inactive)
CARMAREVAAAGNASASA [FS-1909] | 6.15 (active) | 4.78 (active) | 6.63 (active)
CARPDRPVLKAGNASASA [FS-2436] | -0.645 (inactive) | -0.376 (inactive) | -0.377 (inactive)
CARMARNVLKAGNASASA [FS-2281] | 2.27 | 2.22 | 4.88 (active)
CARKFRDLLKAGNASASA [FS-1724] | -0.828 (inactive) | -1.86 (inactive) | 0.751 (inactive)
